Inconclusive results are not listed. Unless noted, the call rests on the fitted dose curve; in most records, active means well fitted curve in either direction with a large enough effect (not every such curve was filed as active); inconclusive means small, poorly fitted or top-dose-only effect, or another doubt; inactive means flat fitted curve, though single readings scatter.
What was measured:
[1] = AP1 Signaling Pathway (AID 357); conditions: ME-180 AP-1-bla reporter, EGF-induced, beta-lactamase ratio, 5 h; at 17.2 µM (top of the series) unless noted;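 further: ME-180 reporter cells stimulated with EGF at its EC50 level; on the % scale 0 is the no-effect control and ±100 the full control effect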
Procedure, shortened: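 First, ME-180 AP-1-bla cells were cultured overnight at 37 °C in low-serum Opti-MEM. Next, titrated compounds with EC50 EGF were incubated 5 hours. Finally, CCF4 was added for 2.5 hours and the 460/530 nm ratio recorded.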

[2] = NFAT Signaling Pathway (AID 444); conditions: Jurkat NFAT-bla M1, carbachol, beta-lactamase ratio, 5 h; at 17.2 µM (top of the series) unless noted;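 further: carbachol stimulus at about its EC50 of 1 µM final; on the % scale 0 is the no-effect control and ±100 the full control effect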
Procedure, shortened: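 Jurkat cells with NFAT-driven β-lactamase reporter and co-expressed M1 receptor, stimulated with carbachol (final 1 uM, ~EC50), compound titration, 5 h at 37 °C. CCF4 loaded 1 h at RT; 460/530 nm ratio gave %activity and AC50.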

[3] = Stat Signaling Pathway (AID 446); conditions: ME-180 SIE beta-lactamase reporter, IL-6 stimulated, 5 h; at 17.2 µM (top of the series) unless noted;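 further: ME-180 cervical cancer cells given 40 pM IL-6 alongside compound; SIE-controlled beta-lactamase reporter measured as 460/530 nm FRET emission ratio; on the % scale 0 is the no-effect control and ±100 the full control effect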
Procedure, shortened: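 Screening format detects activators and inhibitors alike: ME-180 SIE-bla cells stimulated at 40 pM IL-6 for 5 hrs with compound, then dual-emission beta-lactamase read at 405 nm excitation.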

[4] = molecular target: Glucocorticoid receptor (Homo sapiens) (UniProt P04150); assay: GR-GFP Redistribution (AID 450;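 active means compounds whose dose series gives a full or clear partial fitted curve of increased nuclear translocation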; further: potency means the concentration at half of the fitted maximal effect)
Sequence of Glucocorticoid receptor (Homo sapiens) (P04150 whole entry, looked up): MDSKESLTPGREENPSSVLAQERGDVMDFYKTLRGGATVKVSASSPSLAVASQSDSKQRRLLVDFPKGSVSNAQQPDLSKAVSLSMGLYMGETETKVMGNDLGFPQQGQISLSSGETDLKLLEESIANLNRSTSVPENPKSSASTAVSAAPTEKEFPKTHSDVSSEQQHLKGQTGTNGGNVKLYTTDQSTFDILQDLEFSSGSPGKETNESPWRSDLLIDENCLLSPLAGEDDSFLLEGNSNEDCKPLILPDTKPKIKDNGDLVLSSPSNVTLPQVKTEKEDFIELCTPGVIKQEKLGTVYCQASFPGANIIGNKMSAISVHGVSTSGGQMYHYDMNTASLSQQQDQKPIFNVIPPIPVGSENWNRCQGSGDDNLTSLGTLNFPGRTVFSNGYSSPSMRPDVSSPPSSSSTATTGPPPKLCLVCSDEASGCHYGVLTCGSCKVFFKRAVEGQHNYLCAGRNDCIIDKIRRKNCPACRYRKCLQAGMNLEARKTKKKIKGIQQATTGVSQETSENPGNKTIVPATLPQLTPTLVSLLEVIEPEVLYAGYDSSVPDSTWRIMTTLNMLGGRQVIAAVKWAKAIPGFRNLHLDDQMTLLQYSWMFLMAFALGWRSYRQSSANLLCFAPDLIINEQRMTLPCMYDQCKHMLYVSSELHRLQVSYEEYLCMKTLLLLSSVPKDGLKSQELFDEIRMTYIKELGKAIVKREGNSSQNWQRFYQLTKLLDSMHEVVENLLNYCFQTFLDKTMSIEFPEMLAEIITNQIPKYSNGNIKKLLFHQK

CCCc1cc(NCCN2CCOCC2)n2c(nc3ccccc32)c1C#N
inactive: activity change, negative = inhibition [1] -11.4% | activity change, negative = inhibition [2] 9.42% | activity, negative = inhibition [3] -2.52% | Potency [4] > 20.6 µM

Cc1cc(=O)oc(C)c1C(=O)NCCNC(=O)c1c(C)cc(=O)oc1C
inactive: activity change, negative = inhibition [1] 7.25% | activity change, negative = inhibition [2] 6.33% | activity, negative = inhibition [3] 6.54% | Potency [4] > 20.6 µM

N/C(=N\c1nc2ccccc2o1)NC(=O)c1ccccc1NC(=O)c1ccccc1
inactive: activity change, negative = inhibition [1] 14.1% | activity change, negative = inhibition [2] -14.2% | activity, negative = inhibition [3] -27.8% | Potency [4] > 20.6 µM

Cc1cccc(OCC(=O)N2CCC(N3CCOCC3)CC2)c1
inactive: activity change, negative = inhibition [1] -0.218% | activity change, negative = inhibition [2] 6.61% | activity, negative = inhibition [3] 2.76% | Potency [4] > 20.6 µM

Cc1cc(C)n(CC2CC(=O)N(c3cc(Cl)cc(Cl)c3)C2=O)n1 (stereo not given)
inactive: activity change, negative = inhibition [1] -15.1% | activity change, negative = inhibition [2] -7.21% | activity, negative = inhibition [3] 2.96% | Potency [4] > 20.6 µM

CCc1nc(N2CCN(C(=O)c3ccccc3)CC2)c(C#N)c2c1COC(C)(C)C2
inactive: activity change, negative = inhibition [1] -17.6% | activity change, negative = inhibition [2] 21.3% | activity, negative = inhibition [3] -14% | Potency [4] > 20.6 µM

Cc1cc(NC(=O)CSc2nc(-c3cccnc3)ccc2C#N)no1
inactive: activity change, negative = inhibition [1] -14.4% | activity change, negative = inhibition [2] 6.09% | activity, negative = inhibition [3] -9.33% | Potency [4] > 20.6 µM

N#Cc1nc(-c2cccs2)oc1NCCc1ccccc1
inactive: activity change, negative = inhibition [1] -17.4% | activity change, negative = inhibition [2] -0.887% | activity, negative = inhibition [3] -12.8% | Potency [4] > 20.6 µM

CCCOc1ccc(C2NC(=O)NC2=O)cc1 (stereo not given)
inactive: activity change, negative = inhibition [1] 5.97% | activity change, negative = inhibition [2] 9.35% | activity, negative = inhibition [3] -1.78% | Potency [4] > 20.6 µM

Nc1nc(NC(=O)c2cccs2)nn1-c1ccccc1
inactive: activity change, negative = inhibition [1] 4.21% | activity change, negative = inhibition [2] 7.64% | activity, negative = inhibition [3] -0.835% | Potency [4] > 20.6 µM

CCCC(C)n1[nH]c(=O)cc1N (stereo not given)
inactive: activity change, negative = inhibition [1] 11.2% | activity change, negative = inhibition [2] 8.48% | activity, negative = inhibition [3] 3.57% | Potency [4] > 20.6 µM

Nc1nnc(CSc2ccc(Cl)cc2)s1
inactive: activity change, negative = inhibition [1] 18.1% | activity change, negative = inhibition [2] -0.614% | activity, negative = inhibition [3] 2.04% | Potency [4] > 20.6 µM

O=C1CC(NCc2ccncc2)C(=O)N1c1ccc(Cl)cc1 (stereo not given)
inactive: activity change, negative = inhibition [1] -15.8% | activity change, negative = inhibition [2] 13.2% | activity, negative = inhibition [3] -1.32% | Potency [4] > 20.6 µM

COc1ccc(CN2CCC(=O)NC2=O)cc1
inactive: activity change, negative = inhibition [1] 9.75% | activity change, negative = inhibition [2] -0.653% | activity, negative = inhibition [3] 9.56% | Potency [4] > 20.6 µM

CN1CCC2(CC1)C1CN(C)CC=C1C(C#N)=C(N)C2(C#N)C#N (stereo not given)
inactive: activity change, negative = inhibition [1] 6.27% | activity change, negative = inhibition [2] 13.7% | activity, negative = inhibition [3] 12.8% | Potency [4] > 20.6 µM

C=CCN1C(=O)CC(C(=O)NC)SC1=Nc1ccc(C(=O)OCC)cc1 (stereo not given)
inactive: activity change, negative = inhibition [1] -3.69% | activity change, negative = inhibition [2] 16.7% | activity, negative = inhibition [3] -3.3% | Potency [4] > 20.6 µM

O=S(CCc1ccncc1)Cc1ccccc1 (stereo not given)
inactive: activity change, negative = inhibition [1] 9.28% | activity change, negative = inhibition [2] 26% | activity, negative = inhibition [3] 2.34% | Potency [4] > 20.6 µM

Oc1ccc2ccccc2c1C=NC12CN3CCN(CN(C3)C1)C2
inactive: activity change, negative = inhibition [1] 6.89% | activity change, negative = inhibition [2] -22.1% | activity, negative = inhibition [3] -13.6% | Potency [4] > 20.6 µM

CCOC(=O)CC(=O)CSc1nc2c(cc1C#N)CCCCC2
inactive: activity change, negative = inhibition [1] 2.56% | activity change, negative = inhibition [2] 1.41% | activity, negative = inhibition [3] -7.32% | Potency [4] > 20.6 µM

CC1(C)Cc2c(c(N3CCOCC3)nc3snc(N)c23)CO1
inactive: activity change, negative = inhibition [1] -12.8% | activity change, negative = inhibition [2] -24.1% | activity, negative = inhibition [3] -10.9% | Potency [4] > 20.6 µM

O=C1[C@@H]2[C@H](C(=O)N1O)[C@H]1C=C[C@@H]2C1
inactive: activity change, negative = inhibition [1] 5.39% | activity change, negative = inhibition [2] -15.3% | activity, negative = inhibition [3] 10.4% | Potency [4] > 20.6 µM

Cc1nc(NCCCO)c(C#N)c2c1COC(C)(C)C2
inactive: activity change, negative = inhibition [1] -14.2% | activity change, negative = inhibition [2] 1.02% | activity, negative = inhibition [3] 1.39% | Potency [4] > 20.6 µM

CCC1SC(N)=NC1=O (stereo not given)
inactive: activity change, negative = inhibition [1] 2.7% | activity change, negative = inhibition [2] -3.13% | activity, negative = inhibition [3] -1.83% | Potency [4] > 20.6 µM

Cc1nnc2n(Cc3ccccc3)c(=O)c3c4c(sc3n12)COC(C(C)C)C4 (stereo not given)
inactive: activity change, negative = inhibition [1] 10.6% | activity change, negative = inhibition [2] -9.5% | activity, negative = inhibition [3] 5.19% | Potency [4] > 20.6 µM

CN1C(=O)CC(N2CCN(c3ccc(Cl)c(Cl)c3)CC2)C1=O (stereo not given)
inactive: activity change, negative = inhibition [1] 17.6% | activity change, negative = inhibition [2] 16.8% | activity, negative = inhibition [3] 0.709% | Potency [4] > 20.6 µM

Source: PubChem BioAssay (NCATS)
